From PubChem BioAssay AID1839 (Johns Hopkins Ion Channel Center, 2009)
Hit rate of the full screen: of about 2,400 compounds, about 220 (9.2%) were called active.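 The calls were made as follows: active = signal change above the mean of dofetilide-free buffer controls plus 3 SD, so a positive margin; inactive = the rest.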 The sample as a whole holds a higher share of actives than the screen did.

Assay: nonspecific flux effects in parental CHO-K1, confirmation, counter-screen for hERG block protection project, cell-based, CHO-K1 parental line, FluxOR thallium flux (AID 1839);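 also: compounds applied alone with no dofetilide to cells lacking hERG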
Settings: CHO-K1 parental cells, FluxOR thallium flux fluorescence; at 10 µM
For `O=c1cc(-c2c(F)c(F)c(F)c(F)c2F)oc2ccccc12`, the signal change vs control minus 3*SD hit threshold (margin above threshold, higher = more increase) was -13.6% (inactive).
With `Cc1ccccc1OCC(=O)N=Nc1c(O)n(C)c2ccccc12` the signal change vs control minus 3*SD hit threshold (margin above threshold, higher = more increase) was -17.7% (inactive).
For `CCCn1c(=S)[nH]c2sc3c(c2c1=O)CCCC3`, the signal change vs control minus 3*SD hit threshold (margin above threshold, higher = more increase) was 32.1% (active).
In the case of `Cc1nn(CCC(=O)NNC(=S)Nc2ccc(F)cc2)c(C)c1[N+](=O)[O-]`, the signal change vs control minus 3*SD hit threshold (margin above threshold, higher = more increase) was -35.8% (inactive).
With `O=C1Nc2ccc(Br)cc2C1Cc1ccccc1F` (stereo not given) the signal change vs control minus 3*SD hit threshold (margin above threshold, higher = more increase) was -42.3% (inactive).
For `O=C(NC(=S)NCc1ccccc1)c1cccs1`, the signal change vs control minus 3*SD hit threshold (margin above threshold, higher = more increase) was -11.1% (inactive).
For `COc1ccc(C(=O)CC(=O)C(=O)Nc2ccc(C)cc2Cl)cc1`, the signal change vs control minus 3*SD hit threshold (margin above threshold, higher = more increase) was -13.5% (inactive).
With `Cc1cc(Br)c(NC(=O)COC(=O)C2CC2C)c(Br)c1` (stereo not given) the signal change vs control minus 3*SD hit threshold (margin above threshold, higher = more increase) was -27.2% (inactive).
In the case of `O=C(Nc1cccc(N=Cc2cc(Cl)cc(Br)c2O)c1)c1ccco1`, the signal change vs control minus 3*SD hit threshold (margin above threshold, higher = more increase) was -5.5% (inactive).
In the case of `CCNC(=S)N/N=C1\C(=O)c2cccc3cccc1c23`, the signal change vs control minus 3*SD hit threshold (margin above threshold, higher = more increase) was -16.8% (inactive).
With `Oc1oc(-c2cccc3ccccc23)nc1/C=N/c1nccs1` the signal change vs control minus 3*SD hit threshold (margin above threshold, higher = more increase) was -19.4% (inactive).
With `Oc1c(Cl)cc(Cl)cc1/C=N/c1nccs1` the signal change vs control minus 3*SD hit threshold (margin above threshold, higher = more increase) was -6.3% (inactive).
With `COC(=O)Nc1c(-c2ccccc2)nc2ccccn12` the signal change vs control minus 3*SD hit threshold (margin above threshold, higher = more increase) was -32.5% (inactive).
For `CC1=CCC[C@@H]2[C@@](C)(CC/C(C)=C/C(=O)O)[C@H](C)CC[C@@]12C`, the signal change vs control minus 3*SD hit threshold (margin above threshold, higher = more increase) was 7.9% (active).
With `Cc1sc2ncnc(SCC(=O)NC(=O)c3cccn3C)c2c1C` the signal change vs control minus 3*SD hit threshold (margin above threshold, higher = more increase) was -30.1% (inactive).
For `O=c1c2cc(Br)ccc2nc(-c2cccc(Cl)c2)n1O`, the signal change vs control minus 3*SD hit threshold (margin above threshold, higher = more increase) was 45.7% (active).
In the case of `CC1CN(S(=O)(=O)c2ccc(-c3nc4ccccc4s3)cc2)CC(C)O1` (stereo not given), the signal change vs control minus 3*SD hit threshold (margin above threshold, higher = more increase) was -8.4% (inactive).
In the case of `Cc1cccnc1NC(=O)c1csnn1`, the signal change vs control minus 3*SD hit threshold (margin above threshold, higher = more increase) was -24.6% (inactive).
In the case of `S=c1nc(-c2ccccc2)[nH]c2ccc(Br)cc12`, the signal change vs control minus 3*SD hit threshold (margin above threshold, higher = more increase) was 52.8% (active).
With `Cc1nn(C)c(C(=O)NC(=S)Nc2ccc([N+](=O)[O-])cc2)c1Cl` the signal change vs control minus 3*SD hit threshold (margin above threshold, higher = more increase) was -13.2% (inactive).
In the case of `CC(C)CSC1=NSC2=NC(=O)/C(=C\c3ccccc3)C(=N)N12`, the signal change vs control minus 3*SD hit threshold (margin above threshold, higher = more increase) was -21.5% (inactive).
In the case of `COc1cc(/C=C2/SC(=S)N(CC(=O)O)C2=O)ccc1OCC(=O)Nc1ccc(C)c(C)c1`, the signal change vs control minus 3*SD hit threshold (margin above threshold, higher = more increase) was -34.3% (inactive).
In the case of `COc1cc(Cl)c(C)cc1NC(=O)CSc1sc2c(O)cc(=O)[nH]c2c1C#N`, the signal change vs control minus 3*SD hit threshold (margin above threshold, higher = more increase) was -30.6% (inactive).
In the case of `O=C(COc1ccc2ccccc2c1)NNC(=O)C(=O)Nc1ccccc1`, the signal change vs control minus 3*SD hit threshold (margin above threshold, higher = more increase) was 15.8% (active).
In the case of `O=C(COc1cccc(-n2cnnn2)c1)Nc1ccc([N+](=O)[O-])cc1`, the signal change vs control minus 3*SD hit threshold (margin above threshold, higher = more increase) was -25.2% (inactive).
With `Cc1cccc(NC(=O)CN2C(=O)S/C(=C\c3ccc(-c4cccc(C(=O)O)c4C)o3)C2=O)c1` the signal change vs control minus 3*SD hit threshold (margin above threshold, higher = more increase) was -29.7% (inactive).
For `O=C(Nc1nc(=S)ss1)c1ccc(Cl)cc1Cl`, the signal change vs control minus 3*SD hit threshold (margin above threshold, higher = more increase) was 56.5% (active).
With `CCC(Cc1ccccc1)n1c(=S)[nH]c2ccccc2c1=O` (stereo not given) the signal change vs control minus 3*SD hit threshold (margin above threshold, higher = more increase) was -32.2% (inactive).
In the case of `Cc1cc(-c2cccc(Br)c2)c(C#N)c(N)n1`, the signal change vs control minus 3*SD hit threshold (margin above threshold, higher = more increase) was -34.5% (inactive).
With `Cc1ccc(/C=C(\NC(=O)c2ccccc2)C(=O)N2CCCCC2)cc1` the signal change vs control minus 3*SD hit threshold (margin above threshold, higher = more increase) was -35.4% (inactive).
With `CCOC(=O)C1=C(O)c2ccccc2C(=O)/C1=C\c1ccc(CC)cc1` the signal change vs control minus 3*SD hit threshold (margin above threshold, higher = more increase) was -14.9% (inactive).
With `Cc1onc(-c2ccccc2)c1C(=O)NC(=S)Nc1sc2c(c1C#N)CCC(C)C2` (stereo not given) the signal change vs control minus 3*SD hit threshold (margin above threshold, higher = more increase) was -18.7% (inactive).
In the case of `Cc1nnc(C)n1/N=C/c1cc(Br)cc(Br)c1O`, the signal change vs control minus 3*SD hit threshold (margin above threshold, higher = more increase) was -18.1% (inactive).
In the case of `CCOc1cc(N2CCOCC2)c(OCC)cc1NC(=O)Cn1nc(C)c([N+](=O)[O-])c1C`, the signal change vs control minus 3*SD hit threshold (margin above threshold, higher = more increase) was -22.7% (inactive).
For `Cc1c(-c2ccccc2)sc2nc[nH]c(=S)c12`, the signal change vs control minus 3*SD hit threshold (margin above threshold, higher = more increase) was 6.1% (active).
In the case of `CC(NC(=O)c1ccc(Br)cc1)c1ccc2c(c1)CCCC2` (stereo not given), the signal change vs control minus 3*SD hit threshold (margin above threshold, higher = more increase) was 2.4% (active).
With `CSC(=S)N/N=C/c1ccc(Br)cc1` the signal change vs control minus 3*SD hit threshold (margin above threshold, higher = more increase) was -17.6% (inactive).
With `COc1ccc(/C=N/NC(=O)c2ccncc2)cc1CN1CCCc2ccccc21` the signal change vs control minus 3*SD hit threshold (margin above threshold, higher = more increase) was -40.9% (inactive).
With `O=c1c2ccc(Cl)cc2nc(-c2cccc(C(F)(F)F)c2)n1O` the signal change vs control minus 3*SD hit threshold (margin above threshold, higher = more increase) was 66.5% (active).
In the case of `Cn1c(=O)c2sc3c(c2n(CC(=O)Nc2ccccc2)c1=O)COC(C)(C)C3`, the signal change vs control minus 3*SD hit threshold (margin above threshold, higher = more increase) was -33% (inactive).
For `CCOC(=O)c1sc(NC(=S)NC(=O)c2ccco2)nc1C`, the signal change vs control minus 3*SD hit threshold (margin above threshold, higher = more increase) was -14.4% (inactive).
In the case of `O=C(NC(=S)Nc1ccccc1)c1csnn1`, the signal change vs control minus 3*SD hit threshold (margin above threshold, higher = more increase) was 50.8% (active).
With `CSc1nc2c(c(=O)[nH]1)C(c1ccc(Cl)cc1)CC(=O)N2` (stereo not given) the signal change vs control minus 3*SD hit threshold (margin above threshold, higher = more increase) was -31.6% (inactive).
With `Cc1ccc(OCc2ccoc2C(=O)O)cc1C` the signal change vs control minus 3*SD hit threshold (margin above threshold, higher = more increase) was -4.5% (inactive).
For `COC(=O)C1=NN(C(=O)c2ccc(Cl)cc2)C(O)(c2ccccc2)C1` (stereo not given), the signal change vs control minus 3*SD hit threshold (margin above threshold, higher = more increase) was 17.7% (active).
With `Cc1ccccc1NC1=NC(=S)N(c2ccccc2)C12CCCCC2` the signal change vs control minus 3*SD hit threshold (margin above threshold, higher = more increase) was -2.6% (inactive).
In the case of `COCC1CCCN(C(=O)c2ccc3oc(C(C)C)nc3c2)C1` (stereo not given), the signal change vs control minus 3*SD hit threshold (margin above threshold, higher = more increase) was -17.8% (inactive).
For `COc1ccccc1NC(=O)C(=O)NNC(=O)COc1ccc2ccccc2c1`, the signal change vs control minus 3*SD hit threshold (margin above threshold, higher = more increase) was 59.2% (active).
For `C/C(=N\NC(=O)c1ccoc1C)c1cccc2ccccc12`, the signal change vs control minus 3*SD hit threshold (margin above threshold, higher = more increase) was -5.5% (inactive).
In the case of `Cc1ccc(SCc2ccc(C(=O)N3CCCC3)cc2)cc1`, the signal change vs control minus 3*SD hit threshold (margin above threshold, higher = more increase) was -17% (inactive).
For `COc1ccc(C(=O)NC(=S)N(Cc2ccccc2)Cc2ccccc2)cc1`, the signal change vs control minus 3*SD hit threshold (margin above threshold, higher = more increase) was 7.4% (active).
With `COc1ccccc1C(=O)NNC(=S)NC(=O)c1sc2ccccc2c1Cl` the signal change vs control minus 3*SD hit threshold (margin above threshold, higher = more increase) was -27.2% (inactive).
With `CCOc1ccc2nc(/N=C/c3nc(-c4ccc(Br)cc4)oc3O)sc2c1` the signal change vs control minus 3*SD hit threshold (margin above threshold, higher = more increase) was -17.1% (inactive).
With `O=C(COc1ccc(Cl)cc1)NNC(=O)C(=O)NC1CCCCC1` the signal change vs control minus 3*SD hit threshold (margin above threshold, higher = more increase) was -26.3% (inactive).
In the case of `Cn1c(=O)c(Sc2ccccc2)c(O)c2ccccc21`, the signal change vs control minus 3*SD hit threshold (margin above threshold, higher = more increase) was -14.2% (inactive).
With `CCOc1ccccc1NC(=O)C(=O)CC(=O)c1ccc(OC)cc1` the signal change vs control minus 3*SD hit threshold (margin above threshold, higher = more increase) was -20.6% (inactive).
In the case of `CCCCOC(=O)Cn1c2ccc(OC)cc2c2nc3ccccc3nc21`, the signal change vs control minus 3*SD hit threshold (margin above threshold, higher = more increase) was -28.3% (inactive).
In the case of `COC(=O)c1c(NS(=O)(=O)c2ccc3ccccc3c2)sc2c1CCCC2`, the signal change vs control minus 3*SD hit threshold (margin above threshold, higher = more increase) was -22.4% (inactive).
For `COc1ccccc1C(=O)NNC(=O)C(=O)NC1CCCCC1`, the signal change vs control minus 3*SD hit threshold (margin above threshold, higher = more increase) was 14.6% (active).
In the case of `Cc1ccc(/C=N/NC(=O)c2cc(C)oc2C)o1`, the signal change vs control minus 3*SD hit threshold (margin above threshold, higher = more increase) was -22.9% (inactive).
For `O=C(CCN1C(=O)/C(=C\C=C\c2ccccc2)SC1=S)Nc1cccc(C(=O)O)c1`, the signal change vs control minus 3*SD hit threshold (margin above threshold, higher = more increase) was -27.2% (inactive).
With `CCc1c(C)sc(NC(=O)CN2CCN(C(=O)c3ccco3)CC2)c1C(=O)OC` the signal change vs control minus 3*SD hit threshold (margin above threshold, higher = more increase) was -35.4% (inactive).
With `C=CCn1c(=S)[nH]c2scc(-c3cccs3)c2c1=O` the signal change vs control minus 3*SD hit threshold (margin above threshold, higher = more increase) was 37.4% (active).
In the case of `CCN(CC)c1ccc(NC(=S)NC(=O)c2cccs2)cc1`, the signal change vs control minus 3*SD hit threshold (margin above threshold, higher = more increase) was -20.8% (inactive).
For `Cc1ccc(Cn2nnc3c(=O)n(CC(=O)N4CCCc5ccccc54)cnc32)cc1`, the signal change vs control minus 3*SD hit threshold (margin above threshold, higher = more increase) was -24.6% (inactive).
